# The supplement of paper PMC8728848
# The sample as a whole holds a higher share of the strongest signals than the screen did.
# Experiments:
# Test in all cases: glycan array binding signal (z-score within array); higher = stronger binding
# Conditions in all cases: glycan notation: IUPAC condensed, linker removed; mutation: F63H
# [1] = biological target: Gal3S(b1-3)[Fuc(a1-4)]GlcNAc
# Outline: (§1)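 The binding signal is a Z-score computed within each array. Data were drawn from 3228 arrays in the Consortium for Functional Glycomics database, restricted to those with a known protein sequence. Scores were averaged over arrays of the same protein sequence at different concentrations or buffers, and over linkers, and negative values can be taken as non-binding.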
# [2] = biological target: Gal4S(b1-4)GlcNAc
# Outline: as §1
# [3] = biological target: GalNAc(b1-3)GlcNAc
# Outline: as §1
# [4] = biological target: Glc(a1-6)Glc(a1-6)Glc(a1-6)Glc
# Outline: as §1
# [5] = biological target: GlcA(b1-6)Gal
# Outline: as §1
# [6] = biological target: GlcA3S(b1-3)Gal(b1-4)GlcNAc(b1-2)Man
# Outline: as §1
# [7] = biological target: GlcA3S(b1-3)Gal(b1-4)GlcNAc(b1-3)Gal(b1-4)Glc
# Outline: as §1
# [8] = biological target: GlcNAc(a1-4)Gal(b1-4)GlcNAc(b1-3)Gal(b1-4)GlcNAc
# Outline: as §1
# [9] = biological target: GlcNAc(b1-2)Man(a1-3)[GlcNAc(b1-4)][GlcNAc(b1-2)Man(a1-6)]Man(b1-4)GlcNAc(b1-4)[Fuc(a1-6)]GlcNAc
# Outline: as §1
# [10] = biological target: GlcNAc(b1-3)Gal(b1-4)Glc
# Outline: as §1
# [11] = biological target: GlcNAc(b1-3)Gal(b1-4)GlcNAc(b1-3)Gal(b1-4)GlcNAc(b1-2)[GlcNAc(b1-3)Gal(b1-4)GlcNAc(b1-3)Gal(b1-4)GlcNAc(b1-6)]Man(a1-6)[GlcNAc(b1-3)Gal(b1-4)GlcNAc(b1-3)Gal(b1-4)GlcNAc(b1-2)Man(a1-3)]Man(b1-4)GlcNAc(b1-4)[Fuc(a1-6)]GlcNAc
# Outline: as §1
# [12] = biological target: GlcNAc(b1-3)Gal(b1-4)GlcNAc(b1-3)Gal(b1-4)GlcNAc(b1-3)Gal(b1-4)GlcNAc(b1-2)Man(a1-3)[GlcNAc(b1-3)Gal(b1-4)GlcNAc(b1-3)Gal(b1-4)GlcNAc(b1-3)Gal(b1-4)GlcNAc(b1-2)Man(a1-6)]Man(b1-4)GlcNAc(b1-4)[Fuc(a1-6)]GlcNAc
# Outline: as §1
# [13] = biological target: GlcNAc(b1-3)Gal(b1-4)GlcNAc(b1-3)Gal(b1-4)GlcNAc(b1-3)Gal(b1-4)GlcNAc(b1-3)Gal(b1-4)GlcNAc(b1-2)[GlcNAc(b1-3)Gal(b1-4)GlcNAc(b1-3)Gal(b1-4)GlcNAc(b1-3)Gal(b1-4)GlcNAc(b1-3)Gal(b1-4)GlcNAc(b1-6)]Man(a1-6)[GlcNAc(b1-3)Gal(b1-4)GlcNAc(b1-3)Gal(b1-4)GlcNAc(b1-3)Gal(b1-4)GlcNAc(b1-3)Gal(b1-4)GlcNAc(b1-2)Man(a1-3)]Man(b1-4)GlcNAc(b1-4)[Fuc(a1-6)]GlcNAc
# Outline: as §1
# [14] = biological target: GlcNAc(b1-3)Gal(b1-4)GlcNAc(b1-3)[GlcNAc(b1-3)Gal(b1-4)GlcNAc(b1-3)]GalNAc
# Outline: as §1
# [15] = biological target: GlcNAc(b1-3)Man
# Outline: as §1
# [16] = biological target: GlcNAc(b1-3)[GlcNAc(b1-4)][GlcNAc(b1-6)]GlcNAc
# Outline: as §1
# [17] = biological target: GlcNAc(b1-3)[GlcNAc(b1-6)]GalNAc
# Outline: as §1
# [18] = biological target: Kdn(a2-3)Gal(b1-3)GlcNAc
# Outline: as §1
# [19] = biological target: Man(a1-2)Man(a1-2)Man(a1-6)[Man(a1-3)]Man
# Outline: as §1
# [20] = biological target: Man(a1-2)Man(a1-3)Man
# Outline: as §1
# [21] = biological target: Neu5Ac(a2-3)Gal(b1-3)GalNAc(b1-4)Gal(b1-4)Glc
# Outline: as §1
# [22] = biological target: Neu5Ac(a2-3)Gal(b1-3)GlcNAc
# Outline: as §1
# [23] = biological target: Neu5Ac(a2-3)Gal(b1-3)[Fuc(a1-4)]GlcNAc(b1-3)Gal(b1-4)[Fuc(a1-3)]GlcNAc
# Outline: as §1
# [24] = biological target: Neu5Ac(a2-3)Gal(b1-3)[GlcNAc(b1-6)]GalNAc
# Outline: as §1
# [25] = biological target: Neu5Ac(a2-3)Gal(b1-4)GlcNAc(b1-2)[Neu5Ac(a2-3)Gal(b1-4)GlcNAc(b1-4)]Man(a1-3)[GlcNAc(b1-4)][Neu5Ac(a2-3)Gal(b1-4)GlcNAc(b1-4)Man(a1-6)]Man(b1-4)GlcNAc(b1-4)GlcNAc
# Outline: as §1
# [26] = biological target: Neu5Ac(a2-3)Gal(b1-4)GlcNAc(b1-2)[Neu5Ac(a2-3)Gal(b1-4)GlcNAc(b1-6)]Man(a1-6)[Neu5Ac(a2-3)Gal(b1-4)GlcNAc(b1-2)Man(a1-3)][GlcNAc(b1-4)]Man(b1-4)GlcNAc(b1-4)GlcNAc
# Outline: as §1
# [27] = biological target: Neu5Ac(a2-3)Gal(b1-4)GlcNAc(b1-6)[Gal(b1-3)]GalNAc
# Outline: as §1
# [28] = biological target: Neu5Ac(a2-6)Gal(b1-4)GlcNAc(b1-2)Man(a1-3)[GlcNAc(b1-2)Man(a1-6)]Man(b1-4)GlcNAc(b1-4)GlcNAc
# Outline: as §1
# [29] = biological target: Neu5Ac(a2-6)Gal(b1-4)GlcNAc(b1-3)Gal(b1-4)GlcNAc(b1-2)Man(a1-3)[Neu5Ac(a2-6)Gal(b1-4)GlcNAc(b1-3)Gal(b1-4)GlcNAc(b1-2)Man(a1-6)]GalNAc
# Outline: as §1
# [30] = biological target: Neu5Ac(a2-6)Gal(b1-4)GlcNAc(b1-6)[Gal(b1-3)]GalNAc
# Outline: as §1
# [31] = biological target: Neu5Gc(a2-3)Gal(b1-4)Glc
# Outline: as §1
# [32] = biological target: Neu5Gc(a2-3)Gal(b1-4)[Fuc(a1-3)]GlcNAc
# Outline: as §1
binder,measurement,setting,value
"AAL (Agrocybe aegerita), Q6WY08 (protein) MQGVNIYNISAGTSVDLAAPVTTGDIVTFFSSALNLNAGAGNPNNTTLNLFAENGAYLLHIAHRLQENVIIFNSRQPDGPWLVEQRVSDVANQFAGIDGKAMVTVFDHGDKYQVVINEKTVIQYTKQISGLTLSLSYNATEETSIFSTVVEAVTYTGLALEHHHHHH",glycan array binding signal (z-score),[1],-0.366
same,glycan array binding signal (z-score),[2],-0.569
same,glycan array binding signal (z-score),[3],-0.08
same,glycan array binding signal (z-score),[4],-0.408
same,glycan array binding signal (z-score),[5],0.43
same,glycan array binding signal (z-score),[6],14.9
same,glycan array binding signal (z-score),[7],12.7
same,glycan array binding signal (z-score),[8],-0.067
same,glycan array binding signal (z-score),[9],-0.109
same,glycan array binding signal (z-score),[10],1.42
same,glycan array binding signal (z-score),[11],0.909
same,glycan array binding signal (z-score),[12],0.906
same,glycan array binding signal (z-score),[13],0.818
same,glycan array binding signal (z-score),[14],0.58
same,glycan array binding signal (z-score),[15],-0.511
same,glycan array binding signal (z-score),[16],-0.568
same,glycan array binding signal (z-score),[17],-0.374
same,glycan array binding signal (z-score),[18],-0.066
same,glycan array binding signal (z-score),[19],-0.576
same,glycan array binding signal (z-score),[20],-0.172
same,glycan array binding signal (z-score),[21],0.045
same,glycan array binding signal (z-score),[22],-0.26
same,glycan array binding signal (z-score),[23],-0.137
same,glycan array binding signal (z-score),[24],0.214
same,glycan array binding signal (z-score),[25],-0.283
same,glycan array binding signal (z-score),[26],1.54
same,glycan array binding signal (z-score),[27],0.404
same,glycan array binding signal (z-score),[28],-0.73
same,glycan array binding signal (z-score),[29],-0.58
same,glycan array binding signal (z-score),[30],0.137
same,glycan array binding signal (z-score),[31],1.34
same,glycan array binding signal (z-score),[32],0.023
